# Test system: CDK8
# Details: concentration: 1 μM, replicates: in singlicate; n = 1
# 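Note: KINOMEscan kinase panel screen.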
row,SMILES,%Inh
1,CN1CCN(CCCNc2nccc(-c3c(-c4ccc(F)cc4)nn4cc(C(F)(F)F)ccc34)n2)CC1 [GW621581],19%
2,C[C@@H]1CC[C@@H](C(=O)Nc2ccccc2)CN1c1cc(-c2ccc3c(N)n[nH]c3c2)nc(N)n1 [GSK2286062],19%
3,Cl.Cl.NCC(NCc1ccc(-c2ccnc3[nH]ccc23)s1)c1ccccc1 (stereo not shown) [GSK1321565],39%
4,Nc1n[nH]c2cnc(-c3ccccc3)cc12 [SB-642124],0%
5,COc1cccc(NC(=O)NC2CCN(c3ccnc(Nc4cc(OC)c(OC)c(OC)c4)n3)C2)c1 (stereo not shown) [GSK1379763],39%
6,COc1cccc(C(=O)Nc2cccc(Oc3ccc4nc(NC(=O)C5CC5)cn4n3)c2)c1,38%
7,c1ccc(-c2n[nH]cc2Nc2ccnc3ccccc23)nc1 [GW694077],30%
8,O=C(Nc1cccc(-c2nn3ccccc3c2-c2ccnc(Nc3cccc(C(F)(F)F)c3)n2)c1)c1c(F)cccc1F [GSK292658],14%
9,CSc1cccc2c(-c3ccncn3)c(-c3ccc(F)cc3)nn12 [GW514786],37%
10,COc1ccc(CNC(=O)NC2CCN(c3ccnc(Nc4ccc(F)cc4)n3)CC2)cc1 [GSK1379788],45%
11,COCCOCCOc1cc2ncc3c4ccc(C#N)cc4[nH]c3c2cc1OC,1%
12,FC(F)(F)c1ccc(/C=C/c2cncnc2Nc2ccc3[nH]c(Cc4ccccc4)nc3c2)cc1 [GW709199],64%
13,COc1cc(Nc2nccc(N3CCC(NC(=O)Nc4cccc(C(C)=O)c4)C3)n2)cc(OC)c1OC (stereo not shown) [GSK1379753],27%
14,O=C(O)C(F)(F)F.O=C(O)C(F)(F)F.O=c1[nH]ccc2nc(N[C@@H]3CCCNC3)nc(Nc3ccc(S(=O)(=O)N4CCOCC4)cc3)c12 [GSK2177277],0%
15,Cc1ccc(C(=O)N2CC[C@@H](O)C2)cc1-n1c(C)cc(OCc2ccc(F)cc2F)c(Br)c1=O,0%
16,Cl.c1ccc(-c2ccc3c(Nc4ccc5[nH]ccc5c4)ccnc3c2)nc1 [GW440138],45%
17,CCCCc1nn2ncccc2c1-c1ccnc(Nc2ccc(N3CCN(C)CC3)cc2)n1 [GW684941],26%
18,COc1ccc(Nc2nccc(NCCNC(=O)c3cc4ccccc4s3)n2)cc1 [GSK1379896],15%
19,COc1ccc(Nc2nccc(N3CCC(NC(=O)Nc4cccc(OC)c4)C3)n2)cc1 (stereo not shown) [GSK1379742],72%

row,SMILES,%Inh
1,O=C(Nc1ccccc1F)NC1CCN(c2ccnc(Nc3ccc(F)cc3)n2)CC1 [GSK1379800],51%
2,Cn1cc(-c2ccc3c(c2)CCN3C(=O)Cc2cccc(F)c2)c2c(N)ncnc21 [GSK2603358],97.8%
3,CCc1ccc(-c2ccc3c(c2)-c2c(cnn2C)S(=O)(=O)N3C)cc1,0%
4,COc1cc(Nc2nccc(-c3c(-c4cccc(NC(=O)c5c(F)cccc5F)c4)nn4ccccc34)n2)cc(OC)c1OC [GSK323521],90%
5,O=C(Nc1cccc(Oc2ccc3nc(NC(=O)C4CC4)cn3n2)c1)c1ccccc1C(F)(F)F,26%
6,O=c1[nH]cc(-c2ccc(N3CCOCC3)cc2)c2sc(-c3cn[nH]c3)cc12 [GSK2276055],0%
7,Cc1cccc(Nc2nc(N[C@H]3CCNC3)ncc2C(N)=O)c1.Cl [GSK2197149],0%
8,Nc1ncc(-c2cccnc2)c2scc(-c3ccc4c(c3)CCN4C(=O)Cc3ccccc3)c12 [GSK683281],36%
9,Cl.Cl.NCC(C(=O)Nc1cc(Br)c(-c2ccnc3[nH]ccc23)s1)c1ccccc1 (stereo not shown) [GSK1269851],0%
10,Fc1ccc(-c2ncn(C3CCNCC3)c2-c2ccnc(Oc3ccc(-c4ccccc4)cc3)n2)cc1 [SB-245391],92.8%
11,Cl.c1ccc(-c2ccc3c(Nc4ccc5[nH]ncc5c4)ccnc3c2)nc1 [GW440137],26%
12,Cl.NC(=O)c1cccc(Nc2nccc(Nc3ccc(Oc4c(Cl)cccc4Cl)c(Cl)c3)n2)c1 [GW659009],18%
13,O=C(Nc1cccc(-c2nn3ncccc3c2-c2ccnc(Nc3ccccc3)n2)c1)c1c(F)cccc1F [GSK198271],0%
14,COC(=O)Nc1nc2ccc(Oc3ccc(NC(=O)Nc4cc(C(F)(F)F)ccc4F)cc3)cc2n1C.Cl [GW692089],77%
15,Oc1cc(Nc2ccnc3cc(I)ccc23)ccc1F [GW552771],23%
16,CC(C)c1nc(-c2cccc(NS(=O)(=O)c3c(F)cccc3F)c2F)c(-c2ccnc(Nc3ccc(N4CCOCC4)nc3)n2)s1 [GSK2008607],14%
17,CCn1c(-c2nonc2N)nc2c(C#CC(C)(C)O)nc(OC[C@H](N)c3ccccc3)cc21 [GSK943949],4%
18,CC(C)(C)c1ccc2nccc(Nc3cccc(O)c3)c2c1 [GW856795],68%

# Reference: PMC5540273 (PLoS ONE, 2017)
